Reference: PubChem BioAssay (NCATS)
Where “and” joins values, the source holds several entries; their conditions need not be identical. Equal values may be shown once. Results filed as inconclusive are left out. Calls of active or inactive are those of the source. Unless noted, calls come from the whole dose curve; as a rule, active = well fitted curve in the direction sought with a large enough effect; inconclusive = small, poorly fitted or top-dose-only effect, or another doubt; inactive = no such curve, though single readings can be large; an effect the other way counts as inactive or inconclusive.

Columns and labels:
[1] = target: Muscarinic acetylcholine receptor M1 (Rattus norvegicus) (UniProt P08482); assay: qHTS Assay for Antagonists of Acetylcholine Muscarinic M1 Receptor: Kinetic Measurement of Intracellular Calcium Response (AID 943); note: nearly all actives have a fitted effect of over 75% in size; note: potency is the fitted concentration of half-maximal effect
Muscarinic acetylcholine receptor M1 (Rattus norvegicus), sequence (P08482 whole entry, looked up): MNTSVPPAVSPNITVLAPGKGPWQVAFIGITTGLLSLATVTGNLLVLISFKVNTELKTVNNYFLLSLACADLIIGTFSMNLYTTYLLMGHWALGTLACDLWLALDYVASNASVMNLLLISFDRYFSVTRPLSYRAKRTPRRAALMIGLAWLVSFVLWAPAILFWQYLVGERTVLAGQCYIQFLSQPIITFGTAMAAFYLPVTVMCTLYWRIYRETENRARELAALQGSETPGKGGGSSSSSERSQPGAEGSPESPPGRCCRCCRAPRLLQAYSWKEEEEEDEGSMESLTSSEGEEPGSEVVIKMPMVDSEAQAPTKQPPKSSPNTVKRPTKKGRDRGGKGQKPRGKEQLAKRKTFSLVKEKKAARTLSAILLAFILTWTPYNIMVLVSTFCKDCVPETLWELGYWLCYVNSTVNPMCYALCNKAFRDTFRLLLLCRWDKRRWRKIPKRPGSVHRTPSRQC
Outline: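 CHO cells stably expressing rat M1 were loaded with no-wash Fluo-4 dye for 1 h at 37C, pre-incubated 10 min with compound, then challenged with EC80 carbachol (100 nM final); kinetic calcium read 4 min, peak/basal ratio.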

[2] = target: Muscarinic acetylcholine receptor M1 (Rattus norvegicus) (UniProt P08482); assay: qHTS Assay for Antagonists of Acetylcholine Muscarinic M1 Receptor: Measurement of IP-One Response (AID 944); note: nearly all actives have a fitted effect of over 75% in size; note: potency is the fitted concentration of half-maximal effect
Outline: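 CHO cells expressing rat M1 receptor, recovered overnight, were pre-incubated 10 min with compound, then stimulated 30 min with carbachol at EC80 (200 nM) in LiCl-containing buffer, pH 7.4. IP1 accumulation was read by HTRF (620/665 nm).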

[3] = Cell Viability - Jurkat (AID 426;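 active = dose-dependent loss of cell ATP signal giving a full or clear fitted curve, ranked by lower potency value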; note: potency is the fitted concentration of half-maximal effect); conditions: qHTS
Outline: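 Jurkat (clone E6-1, human T-cell leukemia) cells, 5000/well in complete medium, were exposed to compound for 40 hr at 37 °C. Viability was read as intracellular ATP by CellTiter-Glo luminescence; AC50 came from Hill fits of concentration-response data.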

[4] = Cell Viability - SH-SY5Y (AID 544); conditions: SH-SY5Y neuroblastoma cell viability; viability change, negative = cytotoxic: at 92.2 µM (top of the series); note: potency is the fitted concentration of half-maximal effect; nearly all actives have a fitted effect of over 55% in size
Outline: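 Human neuroblastoma SH-SY5Y cells (1500/well) in complete medium were exposed to compounds for 40 hr at 37 °C; intracellular ATP was then quantified by CellTiter-Glo luminescence after 20 min at room temperature. AC50 came from Hill-equation concentration-response fits.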

[5] = Cell Viability - Renal Proximal Tubule (AID 545); conditions: renal proximal tubule cells viability; at 91.7 µM (top of the series), primary cells of rat origin unless noted;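 note: 0% = DMSO only and -100% = 100 µM tamoxifen; nearly all actives have a fitted effect of over 40% in size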
Outline: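 Rat kidney proximal tubule cells, freshly isolated; 1000 cells/well, 5 hr settle, compound 40 hr 37 °C. CellTiter-Glo 20 min RT, luminescence read. AC50 by standard Hill fit.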

[6] = Cellular Toxicity (caspase-3) HUV-EC-C (AID 656);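 note: 0% = DMSO basal and 100% = 100 µM tamoxifen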
Outline: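 Luminescent caspase-3/7 activation (aminoluciferin substrate cleavage) in HUV-EC-C cells after 16 hr compound exposure, 37°C. Signal normalized to DMSO basal and 100 uM tamoxifen as 100%; AC50 from concentration-response fitted with the Hill equation.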

[7] = Cellular Toxicity (caspase-3) BJ (AID 658)
Outline: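 Readout: Caspase-Glo 3/7 luminescence increase in BJ cells after 16 hr treatment at 37 °C. Staurosporine and tamoxifen served as positive controls; AC50 values came from Hill modelling of data normalized to DMSO and 10 uM staurosporine.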

[8] = Cellular Toxicity (caspase-3) SK-N-SH (AID 661)
Outline: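 SK-N-SH human neuroblastoma cells (1500/well) were treated with compounds for 16 hr at 37 °C in complete medium; caspase 3/7 activity was read by Caspase-Glo luminescence. AC50 came from Hill fits of data normalized to DMSO and 10 uM staurosporine.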

[9] = Cellular Toxicity (caspase-3) H-4-II-E (AID 663);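 note: cells exposed to compound for 16 hr before readout; 0% = DMSO basal and 100% = 100 µM tamoxifen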
Outline: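 Apoptosis induction is scored as increased luminescence from caspase 3/7 substrate cleavage in rat hepatoma H-4-II-E cells exposed to compound for 16 hr. Activity is scaled between DMSO and 100 uM tamoxifen.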

[10] = Cellular Toxicity (caspase-3) N2a (AID 665); conditions: N2a cells, luminescence, normalized: DMSO 0%, 10 µM staurosporine 100%; at 92.2 µM (top of the series);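 note: compound exposure lasted 16 h at 37 °C before readout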
Outline: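 Mouse N2a neuroblastoma cells (1500/well) were treated with compounds for 16 h at 37 °C, then caspase-3/7 activity was read by Caspase-Glo luminescence after 1 h at room temperature. Data were normalized to DMSO and 10 uM staurosporine; AC50 from Hill fits.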

[11] = Cellular Toxicity (caspase-3) NIH 3T3 (AID 666);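 note: 0% = DMSO basal and 100% = 100 µM tamoxifen stimulation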
Outline: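 Mouse NIH 3T3 fibroblasts (1000 cells/well) were treated with compound for 16 hr at 37°C in complete medium; caspase-3/7 activity was read by Caspase-Glo luminescence. Normalized to DMSO and 100 uM tamoxifen; AC50 from Hill fits.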

[12] = Cellular Toxicity (caspase-3) Renal Proximal Tubule (AID 667); conditions: renal proximal tubule cells; at 91.7 µM (top of the series), primary cells freshly taken from rat, solvent-only wells 0%, staurosporine 100% unless noted;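 note: cells exposed to compound for 16 hours at 37 °C before detection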
Outline: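 Luminescent caspase 3/7 signal from peptide-aminoluciferin cleavage measures apoptosis in freshly isolated rat kidney proximal tubule cells after 16 h compound exposure. Concentration-response data are normalized to DMSO and 10 uM staurosporine, and AC50 values come from Hill equation fits.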

[13] = Cell Viability - LYMP2-001 (AID 921); note: nearly all actives have a fitted effect of over 70% in size; note: potency is the fitted concentration of half-maximal effect
Outline: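 CellTiter-Glo luminescence (intracellular ATP) after 24 hr compound exposure at 37 C, 2500 lymphoblastoid cells/well in complete medium. AC50 fitted with standard Hill equation; tetraoctylammonium bromide positive control.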

[14] = Cell Viability - LYMP1-002 - Assay at 16 hr (AID 948); note: potency is the fitted concentration of half-maximal effect;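 for activity change, negative = cytotoxicity: 0% = DMSO alone and full effect = 92 µM tetraoctylammonium bromide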
Outline: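 LYMP1-002 human lymphoblastoid cells, 2500/well; 5 hr 37 C; cpd 16 hr 37 C; CellTiter-Glo 30 min RT; luminescence (ATP). Concentration-response, Hill-fit AC50. Pos ctrl tetraoctylammonium bromide.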

[15] = MultiTox-Fluor Cytotoxicity Assay - LYMP1-002 - Dead Cells (AID 960); note: potency is the fitted concentration of half-maximal effect; nearly all actives have a fitted effect of over 60% in size
Outline: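 Human lymphoblastoid cells (LYMP1-002), 2500/well in complete medium, were exposed to compounds for 16 hr at 37 C. Dead-cell protease activity was read as bis-AAF-R110 fluorescence (Ex/Em 485/520), normalized to DMSO and 15 uM tetraoctylammonium bromide; AC50 from Hill fits.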

[16] = MultiTox-Fluor Cytotoxicity Assay - LYMP1-003 - Live Cells (AID 962); note: potency is the fitted concentration of half-maximal effect
Outline: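 LYMP1-003 human lymphoblastoid cells (2500/well) in complete medium were preincubated 5 hr at 37 C, then exposed to compounds for 16 hr at 37 C. Live-cell protease cleavage of GF-AFC read by fluorescence (Ex/Em 405/510); AC50 from Hill fits.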

[17] = Cell Viability - LYMP1-003 - Assay at 24 hr (AID 963); note: potency is the fitted concentration of half-maximal effect;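 for viability change, negative = cytotoxic: plate controls were DMSO only for no effect and tetraoctylammonium bromide positive control for full effect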
Outline: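 Human lymphoblastoid LYMP1-003 cells (2500/well) were rested 5 hr at 37 C, then exposed to compounds in complete medium for 24 hr at 37 C. Cellular ATP was quantified by CellTiter-Glo luminescence, and AC50 values came from Hill fits of concentration-response data.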

[18] = Cell Viability - LYMP1-003 - Assay at 40 hr (AID 964); note: nearly all actives have a fitted effect of over 60% in size; note: potency is the fitted concentration of half-maximal effect
Outline: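 Human lymphoblastoid LYMP1-003 cells, 2500/well in complete medium, rested 5 hr at 37 C, then exposed to compounds for 40 hr at 37 C. Viability read as intracellular ATP by CellTiter-Glo luminescence; AC50 from Hill fits of concentration-response data.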

[19] = qHTS assay for small molecule disruptors of the mitochondrial membrane potential - 1 hr assay (AID 651754; calls by dose curve; note: nearly all actives have a fitted effect of over 35% in size; note: potency is the fitted concentration of half-maximal effect)
Outline: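 HepG2 cells, attached overnight at 37C, were exposed to compound or DMSO vehicle for 1 hr at 37C, 5% CO2, then stained with Mito-MPS dye for 30 min. Red aggregate versus green monomer fluorescence reports membrane potential.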

[20] = qHTS assay for small molecule antagonists of the retinoid-related orphan receptor gamma (ROR-gamma) signaling pathway - cell viability counter screen (AID 720652; active = well fitted curve in the direction sought with a large enough effect in the repeat runs; an effect the other way counts as inactive or inconclusive;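 note: potency is the fitted concentration of half-maximal effect; compound exposure lasted 16 hr before ATP read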)
Outline: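 Counter screen in CHO cells carrying TET-inducible ROR-gamma and an ROR response element-luciferase reporter; cells plated 5 hr, compound pinned, doxycycline added, then 16 hr at 37 C. Viability read as intracellular ATP by CellTiter-Glo luminescence.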

NC[C@H](O)c1ccc(O)cc1
inactive: Potency [1] | Potency [2]

CC(C)N(CC[C@@](C(N)=O)(c1ccccc1)c1ccccn1)C(C)C
active: Potency [1] 4.47 µM and 3.98 µM | Potency [2] 5.62 µM and 6.31 µM

CCCCCCCCCc1ccc(O)cc1
inactive: Potency [3] > 92 µM | outcome [6] | outcome [7] | outcome [8] | outcome [9] | outcome [11] | Potency [13] | Potency [14] | Potency [16] | Potency [17] | Potency [18]
active: Potency [4] 12.6 µM | activity change, negative = cytotoxicity [5] -80.8% | caspase-3 activation [10] 98.6% | caspase-3 activation [12] 172% | Potency [15] 25.1 µM | Potency [19] 10.6 µM | Potency [20] 66.8 µM

O=C1C(Cl)=C(Cl)C(=O)C(Cl)=C1Cl
inactive: outcome [6] | outcome [7] | outcome [8] | outcome [9] | caspase-3 activation [10] -13.5% | outcome [11] | caspase-3 activation [12] -16.1% | Potency [19]
active: Potency [3] 9.41 µM | Potency [4] 25.1 µM | activity change, negative = cytotoxicity [5] -104% | Potency [13] 12.6 µM | Potency [14] 31.6 µM | Potency [15] 15.8 µM | Potency [16] 50.1 µM | Potency [17] 31.6 µM | Potency [18] 31.6 µM | Potency [20] 23.7 µM
